Source: PubChem BioAssay (National Center for Advancing Translational Sciences (NCATS))
S2 tox = cell viability loss in ATXN counter-screen | AID 651635 | S2 cells (HEK-293 line with an ATXN2-luciferase reporter) viability, CellTiter-Fluor protease fluorescence, 24 h | Potency, µM (titrated, usually from 56.7 µM), actives largely listed as cytotoxic | 400,000 tested, 0.49% active; further: nearly all actives have a fitted effect of over 40% in size
TGFb SMAD3 inh = blocks TGF-b signaling; Potency, µM (highest dose often 46.1 µM), most hits filed as inhibitors; HepG2 CAGA-GFP TGF-b/SMAD3 reporter, GFP fluorescence, 18 h; TGF-beta stimulated, 500 pg/mL final; 410,000 tested, 1.2% active; further: nearly all actives have a fitted effect of over 65% in size
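Read-out: total well GFP (ex488/em500-530) summed from mean per-cell fluorescence. Cells: HEPG2 CAGA-GFP, 1% FBS DMEM, 18 h at 37 degrees C with 500 pg/mL final TGF-beta. Unstimulated wells served as the full-inhibition control; stimulated DMSO wells = 0%.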
HepG2 viability = kills HepG2 cells in TGF-b inhibitor counter-screen; HepG2 CAGA-GFP viability, ATP luminescence, 18 h; Potency, µM (titrated, usually from 46.1 µM), most hits filed as cytotoxic; 410,000 tested, 0.76% active; AID 588856
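HepG2 CAGA-GFP cells (1000/well, DMEM with 1% FBS) received compound, then TGF-beta at 500 pg/mL final, and were incubated 18 hours at 37 degrees C. Viability was read by CellTiter-Glo luminescence. Media-only wells were set as complete cell-killing and DMSO as no toxicity.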
D3 antag = blocks the human D3 dopamine receptor | P35462 | D3R cells, DiscoveRx beta-arrestin luminescence, antagonist mode; active compounds read low | max response, negative = inhibition, % | 360,000 tested, 2.5% active; in the data active means max response below about -50%; inconclusive means no clear call, values can overlap the other calls
Target sequence (P35462 whole entry, looked up): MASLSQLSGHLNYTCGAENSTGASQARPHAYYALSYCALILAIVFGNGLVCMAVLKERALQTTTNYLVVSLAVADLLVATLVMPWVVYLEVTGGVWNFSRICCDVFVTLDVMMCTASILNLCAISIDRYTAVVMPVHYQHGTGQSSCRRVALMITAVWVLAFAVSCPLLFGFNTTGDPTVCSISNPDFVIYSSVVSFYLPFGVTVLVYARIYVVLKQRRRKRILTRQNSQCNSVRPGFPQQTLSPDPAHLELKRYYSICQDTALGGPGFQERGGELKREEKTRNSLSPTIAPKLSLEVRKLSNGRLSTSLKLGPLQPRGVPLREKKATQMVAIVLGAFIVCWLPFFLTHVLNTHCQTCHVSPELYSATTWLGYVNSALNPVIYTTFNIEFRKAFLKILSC
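Cells expressing the human receptor were seeded at 1500 cells/well, incubated overnight at 37 degrees C in 5% CO2, then exposed to library compounds with dopamine controls for 90 minutes at 37 degrees C before luminescent detection.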
ATXN2 expr inh = reduces ATXN2 reporter expression in HEK-293 cells | HEK-293 ATXN2-luciferase reporter, luminescence, 24 h | Potency, µM (titrated, usually from 57 µM), most hits filed as inhibitors | 360,000 tested, 0.72% active | AID 1745845; further: nearly all actives have a fitted effect of over 55% in size
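ATXN2-luciferase reporter cells (luciferase flanked by upstream and downstream ATXN2 gene portions) were treated 24 h at 37 °C with compounds at up to 57 uM. SteadyGlo luminescence gave expression; GF-AFC fluorescence gave viability.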
D3 ag = D3 dopamine receptor (human) agonism | AID 652048 | D3R DiscoveRx beta-arrestin cells, luminescence, 90 min | max activation, % | P35462 | 410,000 tested, 0.58% active; in the data active means max activation above about 30%
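Cells at 1500/well, incubated overnight, then treated with pinned compounds (dopamine as control) for 90 min at 37 degrees C. DiscoveRx reagent added for 30 - 60 minutes at room temperature; luminescence read.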
Large screens that a line does not name were inactive; ! = repeats disagree. Shown are actives, neighbours in structure and some others; about 4.8% of the full set was active somewhere. Unless noted, the call rests on the fitted dose curve; in most records, active means well fitted curve in the direction sought with a large enough effect; inconclusive means small, poorly fitted or top-dose-only effect, or another doubt; inactive means no such curve, though single readings can be large; an effect the other way counts as inactive or inconclusive.

COc1ccc(OC)c(NC(=O)c2c(NCc3cccs3)sc3c2CCCC3)c1	TGFb SMAD3 inh 16µM (no result: S2 tox, D3 antag, ATXN2 expr inh)
Cc1nc2ccc([N+](=O)[O-])cc2[nH]1	none
COc1ccccc1CNC(=O)c1ccc(-c2ccccc2C(F)(F)F)o1	TGFb SMAD3 inh inconclusive
O=C(O)c1ccc(-n2c(-c3ccc(Br)cc3)n[nH]c2=S)cc1	TGFb SMAD3 inh inconclusive, D3 antag -89
O=C(CSC1CCCCC1)N1CCN(c2ccccc2)CC1	none
CCOC(=O)c1cccc(NC(=O)c2cc(CN3CCOCC3)on2)c1	none (no result: D3 antag)
CC(=O)Nc1ccc(/C=C/C(=O)c2ccc(-n3nncc3-c3ccccc3)cc2)cc1	TGFb SMAD3 inh inconclusive (no result: S2 tox, D3 antag, ATXN2 expr inh, D3 ag)
CC(/C=N/NC(=O)c1nnn(-c2nonc2N)c1CN(C)C)=C\c1ccco1	none
NC(=O)c1cc([N+](=O)[O-])ccc1NCc1ccc(N)cc1	TGFb SMAD3 inh inconclusive, ATXN2 expr inh 3.5µM
CC1(C)CC(=O)C(C2C3=C(CC(C)(C)CC3=O)Oc3ccccc32)C(=O)C1 (stereo unspecified)	none
CC1CCCC(C)N1CCCNC(=O)c1cc2c(s1)-c1ccccc1OC2 (stereo unspecified)	TGFb SMAD3 inh inconclusive, HepG2 viability 14.1µM, D3 antag inconclusive, ATXN2 expr inh inconclusive
O=C(Nc1ccn(CCCNCC(c2ccccc2)c2ccccc2)c(=O)n1)OCc1ccccc1	S2 tox inconclusive, TGFb SMAD3 inh 16µM, ATXN2 expr inh inconclusive
N#CC1=C(N)NC(=S)C(C(N)=O)C1c1ccccc1F (stereo unspecified)	none
O=C(O)c1ccc2c(c1)C(=O)N(Cc1ccccc1)C2=O	D3 antag -51
Cc1ccc(C)c(-c2ccc(=O)n(Cc3cccc(Br)c3)n2)c1	TGFb SMAD3 inh inconclusive
C=CCc1cccc(CNc2nc3ccccc3n2C(C)C)c1O	S2 tox inconclusive, TGFb SMAD3 inh 13µM, ATXN2 expr inh 32µM
CCc1nc2ccc(C(=O)N3CCN(c4ccccc4)CC3)cn2c1N(C)CCC(C)C	TGFb SMAD3 inh 13µM
NC(=O)c1cccc2[nH]c(-c3ccc([C@H]4CCCN4)cc3F)nc12	none (no result: S2 tox, TGFb SMAD3 inh, HepG2 viability, D3 antag, D3 ag)
CC(=O)ON(C(C)=O)c1ccc(/C=C2/C=Cc3ccccc32)cc1	none (no result: S2 tox, D3 antag, ATXN2 expr inh, D3 ag)
CC(=O)N(C1=C(N)C(=O)c2ccccc2C1=O)C(C)C	none
OC(c1ccc(Cl)cc1Cl)C(Cc1cccnc1)n1cncn1 (stereo unspecified)	S2 tox inconclusive, D3 antag -75
COc1cc(CNCCN2CCOCC2)ccc1OCc1ccc(Cl)cc1Cl	TGFb SMAD3 inh 20µM, D3 antag -64, ATXN2 expr inh inconclusive (no result: S2 tox)
CCCN1CCN(CCCNC(=O)CN2C(=O)C(CC)Oc3ccccc32)CC1 (stereo unspecified)	none
CCOc1ccc(-n2nc3ccc(NC(=O)CC)cc3n2)cc1	none
O=C(NC(=S)Nc1cc(Cl)ccc1O)c1cccc(Br)c1	TGFb SMAD3 inh 10µM (no result: ATXN2 expr inh)
COc1cccc(-n2c(=O)c3sc4ccccc4c3n(CC(=O)Nc3cccc(Cl)c3)c2=O)c1	S2 tox inconclusive, TGFb SMAD3 inh 7.94µM (no result: D3 antag)
C#CCOCCOCCOCCNc1nc(N2CCN(C(=O)CCCCCCCCCCNC(=O)[C@H](CCCCN)n3cc(C)nn3)CC2)nc(N2CCN(C(=O)CCCCCCCCCCNC(=O)[C@@H]([C@H](C)O)n3cc(C)nn3)CC2)n1	TGFb SMAD3 inh inconclusive, ATXN2 expr inh inconclusive (no result: S2 tox)
O=C(CCC(=O)Nc1ccc(Cl)cc1Cl)N/N=C/c1ccc([N+](=O)[O-])o1	S2 tox inconclusive, TGFb SMAD3 inh 11.2µM, HepG2 viability 15.8µM, ATXN2 expr inh inconclusive
CCCCCCCCCCCC[N+](C)(C)Cc1ccccc1	S2 tox 32µM, ATXN2 expr inh 25µM (no result: TGFb SMAD3 inh, HepG2 viability, D3 antag)
COC(=O)C1=C(C)NC(C)=C(C(=O)OCCN2CCN(C(c3ccccc3)c3ccccc3)CC2)C1c1cccc([N+](=O)[O-])c1 (stereo unspecified)	S2 tox inconclusive, ATXN2 expr inh 14µM (no result: TGFb SMAD3 inh, HepG2 viability, D3 antag)
Cc1oc(-c2ccccc2F)nc1CS(=O)(=O)CC(=O)NCCCN1CCc2ccccc2C1	S2 tox inconclusive, D3 antag -77
CCc1ccc(CNC(=O)COc2cc(=O)n(CC)c3ccccc23)cc1	TGFb SMAD3 inh inconclusive (no result: D3 antag)
COc1ccc(-n2cc(CNCCc3ncc(C)[nH]3)c(-c3ccccc3Cl)n2)cc1	S2 tox inconclusive
CCOC(=O)C1CCCN(CC(=O)Nc2c(C(=O)OC)[nH]c3ccc(Br)cc23)C1 (stereo unspecified)	TGFb SMAD3 inh inconclusive, D3 antag -51
CC(C)C(=O)Nc1ccc(C(=O)N/N=C/c2cc(Br)cc(Br)c2O)cc1	TGFb SMAD3 inh inconclusive, ATXN2 expr inh inconclusive (no result: S2 tox)
CCCn1c(SCC(=O)Nc2cccc(C)n2)nc2c1c(=O)n(C)c(=O)n2C	TGFb SMAD3 inh inconclusive
CCc1ccc(NC(=O)c2ccc(F)c(S(=O)(=O)NCC3COc4ccccc4O3)c2)cc1 (stereo unspecified)	S2 tox inconclusive, TGFb SMAD3 inh 11µM, ATXN2 expr inh inconclusive
COc1ccc(-n2cc(CNCCc3nc(C)cc(C)n3)c(-c3ccccc3Cl)n2)cc1	S2 tox inconclusive, TGFb SMAD3 inh inconclusive, D3 antag -85
COc1ccc(C(CNC(=O)C(C)c2ccc3cc(OC)ccc3c2)N(C)C)cc1 (stereo unspecified)	D3 antag -76
C[C@]12c3[nH]c4ccccc4c3CCN1C(=O)C(CC(=O)NCc1cccc(C(F)(F)F)c1)C[C@@H]2C(=O)N1CCOCC1 (stereo partly specified)	none
CC(C)C[C@@H](CN1CCCC1CN1C(=S)NC[C@@H]1Cc1ccccc1)N1C[C@H](Cc2ccccc2)N(CC2CCCCCC2)C1=S (stereo partly specified)	S2 tox inconclusive (no result: TGFb SMAD3 inh, HepG2 viability)
C[C@H]1CN([C@@H](C)CO)C(=O)c2cccc(NC(=O)Nc3ccc(C(F)(F)F)cc3)c2O[C@@H]1CN(C)C(=O)Nc1ccc(F)cc1	S2 tox 13µM, TGFb SMAD3 inh inconclusive, ATXN2 expr inh 20µM
COc1cccc(C2C(C(=O)Nc3nc4ccccc4s3)=C(C)NC3=C2C(=O)CC(C)(C)C3)c1OC (stereo unspecified)	none (no result: S2 tox)
COc1ccc(/C=C/c2c(-c3ccc(OC)cc3)oc3ccc(-c4ccc(OC)cc4)cc23)cc1	none
CCOc1ccn(-c2ccc(F)cc2)c(=O)c1C(=O)Nc1ccc(Oc2ccnc(N)c2Cl)c(F)c1	none (no result: S2 tox, TGFb SMAD3 inh, HepG2 viability, D3 antag, D3 ag)
CCOC(=O)C1=C(COC(=O)c2ccc([N+](=O)[O-])s2)NC(=O)NC1C (stereo unspecified)	S2 tox inconclusive, TGFb SMAD3 inh 11.2µM (no result: ATXN2 expr inh)
Cc1ccc(-c2nc(CS(=O)(=O)CC(=O)NC(C)CCc3ccccc3)c(C)o2)cc1 (stereo unspecified)	TGFb SMAD3 inh 11µM (no result: S2 tox, D3 antag, ATXN2 expr inh)
